Measurements taken from PMC4336329 (PLoS ONE, 2015).
The campaign covered roughly 310,000 compounds. About 14,000 (4.5%) showed an effect of 50% or more. The effect is printed as a negative number. Shown is part of a subset that was picked to be rich in strong results.
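Further: peak tail current of the secondary pulse compared with the same well before compound.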

The compounds below were run against human ether-à-go-go-related gene (hERG) potassium channel (human, UniProt Q12809) (assay: primary screen, population patch clamp on CHO cells stably expressing hERG; higher = less effect of the substance).
Sequence of human ether-à-go-go-related gene (hERG) potassium channel (Q12809 whole entry, looked up): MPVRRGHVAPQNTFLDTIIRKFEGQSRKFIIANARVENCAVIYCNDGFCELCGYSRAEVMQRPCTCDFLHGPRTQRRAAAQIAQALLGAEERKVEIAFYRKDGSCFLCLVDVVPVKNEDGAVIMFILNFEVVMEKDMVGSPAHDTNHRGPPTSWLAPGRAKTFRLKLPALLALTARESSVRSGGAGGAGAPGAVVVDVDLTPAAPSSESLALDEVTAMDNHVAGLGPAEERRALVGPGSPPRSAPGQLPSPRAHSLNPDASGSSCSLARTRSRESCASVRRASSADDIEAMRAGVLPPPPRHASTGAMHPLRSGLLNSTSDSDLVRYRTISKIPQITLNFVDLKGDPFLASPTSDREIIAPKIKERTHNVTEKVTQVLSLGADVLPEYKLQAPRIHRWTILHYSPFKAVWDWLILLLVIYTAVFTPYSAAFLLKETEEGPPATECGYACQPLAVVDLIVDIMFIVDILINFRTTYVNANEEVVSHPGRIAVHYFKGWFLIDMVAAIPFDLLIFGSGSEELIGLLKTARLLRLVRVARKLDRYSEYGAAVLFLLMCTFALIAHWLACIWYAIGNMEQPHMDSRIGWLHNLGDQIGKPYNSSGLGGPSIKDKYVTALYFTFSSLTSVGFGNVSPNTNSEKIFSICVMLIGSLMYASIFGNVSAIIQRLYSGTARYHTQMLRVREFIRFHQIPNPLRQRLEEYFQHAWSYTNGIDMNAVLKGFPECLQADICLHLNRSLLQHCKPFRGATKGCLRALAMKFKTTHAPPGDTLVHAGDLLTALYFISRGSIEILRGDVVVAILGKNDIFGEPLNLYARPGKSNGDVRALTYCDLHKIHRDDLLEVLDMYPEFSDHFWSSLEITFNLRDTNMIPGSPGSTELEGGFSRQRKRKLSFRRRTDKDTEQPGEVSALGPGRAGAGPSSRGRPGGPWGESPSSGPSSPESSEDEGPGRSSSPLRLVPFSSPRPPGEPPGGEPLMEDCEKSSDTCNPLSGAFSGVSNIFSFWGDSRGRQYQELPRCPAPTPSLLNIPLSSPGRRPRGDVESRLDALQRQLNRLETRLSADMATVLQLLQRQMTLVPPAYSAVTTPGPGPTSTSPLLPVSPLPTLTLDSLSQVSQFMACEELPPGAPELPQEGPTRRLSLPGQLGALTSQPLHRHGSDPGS
`O=C(NC1CCCC1)C(c1ccncc1)N(C(=O)c1ccco1)c1ccc(Cl)cc1` (stereo not drawn) was tested, and the “hERG current change (%, negative = inhibition) at 10uM” value was -4.59%.
With `O=C(c1ccccc1)N1CCN(Cc2cccc(Oc3ccccc3)c2)CC1` the “hERG current change (%, negative = inhibition) at 10uM” value was -50.1%.
`COc1cc(N(Cc2ccccc2)Cc2ccccc2)c2ncn(C(C)C)c2c1` was tested, and the “hERG current change (%, negative = inhibition) at 10uM” value was 6.37%.
With `O=C(Nc1cccc(C(F)(F)F)c1)c1cccnc1` the “hERG current change (%, negative = inhibition) at 10uM” value was -21.3%.
`CCOc1ccc(C(=O)NC(C(=O)NCCc2ccc(S(N)(=O)=O)cc2)C(C)C)cc1` (stereo not drawn) was tested, and the “hERG current change (%, negative = inhibition) at 10uM” value was 13.4%.
For `O=C(COc1ccccc1[N+](=O)[O-])N(Cc1ccco1)C1CCS(=O)(=O)C1` (stereo not drawn), the “hERG current change (%, negative = inhibition) at 10uM” value was -6.3%.
In the case of `Cc1ccc(Nc2nc(COC(=O)C3CC3)cs2)cc1`, the “hERG current change (%, negative = inhibition) at 10uM” value is reported as -13.1%.
For `O=C(c1cc2ccccc2o1)N1CCCCCC1`, the “hERG current change (%, negative = inhibition) at 10uM” value was -5.92%.
With `Cc1ccc(C2(c3ccccc3)NC(=O)N(CC(=O)NCc3ccccc3)C2=O)cc1C` (stereo not drawn) the “hERG current change (%, negative = inhibition) at 10uM” value was -23%.
For `CN(CC(=O)Nc1ccc(Cl)c(C(F)(F)F)c1)C(=O)CCN1C(=O)C2CCCCC2C1=O` (stereo not drawn), the “hERG current change (%, negative = inhibition) at 10uM” value was -50.2%.
For `Cc1ccc(S(=O)(=O)N2CCN(C(=O)c3ccc(N4CCCC4)c([N+](=O)[O-])c3)CC2)cc1`, the “hERG current change (%, negative = inhibition) at 10uM” value was -18.1%.
In the case of `CCN(CC)CC(O)COc1ccccc1C(=O)CCc1ccccc1` (stereo not drawn), the “hERG current change (%, negative = inhibition) at 10uM” value is reported as -3.49%.
With `Cc1ccc2nc(Nc3ncc4c(n3)CC(C)(C)CC4=O)nc(C)c2c1` the “hERG current change (%, negative = inhibition) at 10uM” value was 15.3%.
With `CC(Oc1ccccc1)C(=O)N1CCC2(CC1)CC(=O)c1ccccc1O2` (stereo not drawn) the “hERG current change (%, negative = inhibition) at 10uM” value was -65.7%.
`CCn1nc(C)c(CN2CCC(n3nccc3NC(=O)CCCc3ccccc3)CC2)c1C` was tested, and the “hERG current change (%, negative = inhibition) at 10uM” value was -60.1%.
In the case of `COP(=O)(OC)C(Nc1ccccc1)c1ccccc1` (stereo not drawn), the “hERG current change (%, negative = inhibition) at 10uM” value is reported as 11.4%.
For `O=C(CSc1ccccc1)N1CCCC(N2CCN(c3ccc(F)cc3)CC2)C1` (stereo not drawn), the “hERG current change (%, negative = inhibition) at 10uM” value was -75.3%.
For `CC1CC(C)CN(S(=O)(=O)c2ccc(NC(=O)C3CC(=O)N(Cc4ccccc4)C3)cc2)C1` (stereo not drawn), the “hERG current change (%, negative = inhibition) at 10uM” value was 17.3%.
With `Cc1c(NC(=O)c2ccccc2)c(=O)n(-c2ccccc2)n1C` the “hERG current change (%, negative = inhibition) at 10uM” value was -3.48%.
`CCOC(=O)c1sc2nc(CSc3ccccc3)nc(N3CCCN(C)CC3)c2c1C.O=C(O)C(=O)O` was tested, and the “hERG current change (%, negative = inhibition) at 10uM” value was -70%.
For `O=C(CCl)N1N=C(c2ccco2)CC1c1ccco1` (stereo not drawn), the “hERG current change (%, negative = inhibition) at 10uM” value was 14%.
`Cc1cc(Nc2ccc(F)c(Cl)c2)n2nc(C)nc2n1` was tested, and the “hERG current change (%, negative = inhibition) at 10uM” value was -18%.
`CCOc1ccc(/C(CCC(=O)O)=N/NC(=S)NC(C)C)cc1` was tested, and the “hERG current change (%, negative = inhibition) at 10uM” value was 14.1%.
`O=C(Nc1ccccc1)/C(=C/c1ccc([N+](=O)[O-])cc1)NC(=O)c1ccco1` was tested, and the “hERG current change (%, negative = inhibition) at 10uM” value was 6.42%.
In the case of `O=C(NCCN1CCN(S(=O)(=O)c2ccc(F)cc2)CC1)C(=O)NCc1ccccc1`, the “hERG current change (%, negative = inhibition) at 10uM” value is reported as 0.451%.
In the case of `Cc1cc(C)cc(NC(=S)N2CCN(c3ccc(F)cc3)CC2)c1`, the “hERG current change (%, negative = inhibition) at 10uM” value is reported as -8.95%.
With `CCCC(=O)Nc1cccc(NC(=O)c2ccc3c(c2)OCO3)c1` the “hERG current change (%, negative = inhibition) at 10uM” value was -52.3%.
For `CCc1cc2c(=O)n(Cc3ccccc3)c(SC3CCOC3=O)nc2s1` (stereo not drawn), the “hERG current change (%, negative = inhibition) at 10uM” value was -80.4%.
`CN(Cc1ccc(C(F)(F)F)cc1)C(=O)c1ccc(Oc2ccccc2)cc1` was tested, and the “hERG current change (%, negative = inhibition) at 10uM” value was 13.1%.
In the case of `COc1ccc(NC(=O)c2cc([N+](=O)[O-])ccc2N2CCN(C)CC2)cc1`, the “hERG current change (%, negative = inhibition) at 10uM” value is reported as -43.4%.
For `COc1ccc(-c2[nH]ncc2CNC(C)Cc2ccsc2)c(F)c1` (stereo not drawn), the “hERG current change (%, negative = inhibition) at 10uM” value was -36.1%.
For `COc1ccc(/C=C(\NC(=O)c2ccc([N+](=O)[O-])cc2)C(=O)NCCCn2ccnc2)cc1`, the “hERG current change (%, negative = inhibition) at 10uM” value was -69.4%.
`N#Cc1c(C(F)(F)F)cc(-c2ccc(F)cc2)nc1SCC(=O)O` was tested, and the “hERG current change (%, negative = inhibition) at 10uM” value was 6.06%.
With `O=C1C=C(c2ccc(-c3ccccc3)cc2)C[C@@H](c2ccc3c(c2)OCO3)C1` the “hERG current change (%, negative = inhibition) at 10uM” value was 7.88%.
`CCn1c(COc2ccccc2)nnc1SCC(=O)C(C)(C)C` was tested, and the “hERG current change (%, negative = inhibition) at 10uM” value was -14.2%.
With `O=C(Nc1ccc2oc(=O)ccc2c1)c1ccc(-c2ccc(Cl)cc2)o1` the “hERG current change (%, negative = inhibition) at 10uM” value was 3.37%.
For `O=C(O)c1ccc2cc(-c3ccccc3)[nH]c2c1`, the “hERG current change (%, negative = inhibition) at 10uM” value was -30.8%.
With `CC(C)(C)c1ccc(NC(=O)CN2C(=O)NC(C)(C3CC3)C2=O)cc1` (stereo not drawn) the “hERG current change (%, negative = inhibition) at 10uM” value was -25.5%.
In the case of `NS(=O)(=O)c1ccc(NCc2ccccc2OCc2ccccc2F)cc1`, the “hERG current change (%, negative = inhibition) at 10uM” value is reported as -2.39%.
For `COc1ccc(C(=O)Nc2ccc(-c3ccc(C)o3)cc2)cc1S(=O)(=O)N1CCOCC1`, the “hERG current change (%, negative = inhibition) at 10uM” value was 14.6%.
For `COc1ccc(-c2nc3ccccc3c(=O)n2-c2ccc(OC)cc2)cc1`, the “hERG current change (%, negative = inhibition) at 10uM” value was -4.5%.
In the case of `C=C(C)CNC(=S)N/N=C(\C)c1ccc(-n2ccnc2)cc1`, the “hERG current change (%, negative = inhibition) at 10uM” value is reported as -37.7%.
